# An excerpt weighted towards active compounds, which were near 4% of everything screened.
# MazEF act = activators of E. coli MazEF toxin-antitoxin RNase, primary screen, biochemical, fluorescence, uHTS | actives 0.32% (n = 350,000) | activation, % at 20 µM | FAM/BHQ RNA-DNA oligo cleavage fluorescence, 5 h | Endoribonuclease toxin MazF (Escherichia coli (strain K12)), P0AE70; in the data active = activation above about 50%
# Target sequence (P0AE70 whole entry, looked up): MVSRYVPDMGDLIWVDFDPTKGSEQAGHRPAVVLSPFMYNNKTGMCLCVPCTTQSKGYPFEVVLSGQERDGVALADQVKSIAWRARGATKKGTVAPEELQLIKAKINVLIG
# BoNT F protease = BoNT/F light chain protease inhibitors, primary screen, biochemical, flow cytometry, MLPCN library. Multiplex microsphere protease cleavage assay. inhibition, % at 10 µM. actives 0.22% (n = 360,000). AID 588497, 2011; in the data active = inhibition above about 35%, passing the limit was not always enough; inconclusive = no clear call, values can overlap the other calls; also: plate controls were buffer without enzyme for full effect and enzyme alone for no effect
# Autofluor counter = counter-screen for toxin protease inhibitors: compound fluorescence | compound autofluorescence counterscreen, microsphere flow cytometry; stronger effect = higher value | fluorescence intensity (no concentration beside the values) | actives 3.1% (n = 360,000); in the data active = fluorescence intensity above about 16000; inconclusive = no clear call, values can overlap the other calls
# BoNT A protease = BoNT/A light chain protease inhibitors, primary screen, biochemical, flow cytometry, MLPCN library; Botulinum neurotoxin type A light chain protease (Clostridium botulinum A str. ATCC 3502); multiplex microsphere protease substrate cleavage; inhibition, % at 10 µM; actives 0.17% (n = 360,000); also: plate controls were buffer without enzyme for full effect and enzyme alone for no effect
# DUSP3 inh = VHR1 phosphatase inhibitors, primary screen, biochemical, absorbance, uHTS | AID 1654, 2009 | inhibition, % at 13.3 µM | recombinant VHR phosphatase, pNPP absorbance | actives 0.52% (n = 290,000) | Dual specificity protein phosphatase 3 (Homo sapiens), P51452; in the data active = inhibition above about 50%
# Target sequence (P51452 whole entry, looked up): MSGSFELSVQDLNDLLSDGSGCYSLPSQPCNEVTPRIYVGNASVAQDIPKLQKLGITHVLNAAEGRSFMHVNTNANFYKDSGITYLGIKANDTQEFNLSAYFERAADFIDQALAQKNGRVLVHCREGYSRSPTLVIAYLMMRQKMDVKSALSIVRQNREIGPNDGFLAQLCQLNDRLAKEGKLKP
# Anthrax LF prot = Bacillus anthracis LF protease inhibitors, primary screen, biochemical, multiplex microsphere, MLPCN library; inhibition, % at 10 µM; Lethal factor (Bacillus anthracis), P15917; multiplex microsphere protease cleavage assay; actives 0.12% (n = 360,000); also: plate controls were buffer without enzyme for full effect and enzyme alone for no effect
# The depositor's hits bear a star; ? = inconclusive; . = no result given. Rule as the data show it, unless noted: active = inhibition above about 30%; inconclusive = no clear call, values can overlap the other calls; inactive = below that.
SMILES,MazEF act,BoNT F protease,Autofluor counter,BoNT A protease,DUSP3 inh,Anthrax LF prot
CCOc1ccccc1NC(=O)CSc1nnnn1-c1ccccc1,-2.1,-2.0,2428,0.3,-6.7,-0.4
O=[N+]([O-])c1nn(-c2ccc3c(c2)OCCO3)n(O)c1=NCc1ccccc1Cl,71.1*,-9.5,7389,-0.5,7.1,1.0
Cc1ccc(-c2nc3sc(C#N)c(N)n3c(=O)c2C#N)cc1,733.2*,4.6,5000,0.1,18.2,-4.3
C/C(=N\Nc1nnc(C)c(=O)[nH]1)C(=O)O,9.9,-0.7,23478*,-0.2,28.7,-6.3
Cc1cc(NC(=O)c2ccc(Cl)cc2)ccc1NC(=O)c1ccccc1Cl,-13.5,37.1*,2820,4.1,7.9,-12.5
CCn1c(SCC(=O)NNC(=O)c2ccccc2)nnc1-c1ccncc1,-3.9,-2.9,22311*,?,5.4,-2.6
CCSc1nc2c(sc3ccccc32)c(=O)n1C(C)C,10.1,0.0,23016*,0.8,19.0,-0.1
CCc1nc2cc(Cl)c(Cl)cc2nc1CC,8.8,-7.7,4282,0.4,1.2,2.1
Cc1ccccc1NC(=S)N1CCOCC1,8.0,1.0,2011,0.0,-4.7,-2.9
CCC1CCCCN1C(=O)C1CC(c2cc(Cl)c(OC)cc2OC)=NO1 (stereo not drawn),-5.3,-5.9,5380,-0.4,-11.2,1.2
COc1cccc2cc(NC(=O)C3CCCCC3)c(=O)oc12,5.8,5.4,21365*,?,6.0,-0.2
CCOC(=O)c1cc2sc(C)cc2n1CC(=O)N(CC)CC,0.6,10.2,3769,1.0,3.3,3.5
Cc1ccc(-n2nnnc2SCC(=O)NCCC2=CCCCC2)c(C)c1,-3.5,0.2,20542*,0.0,13.4,-0.5
CCSc1ncc(Cl)c(C(=O)Nc2sc3c(c2C(=O)NCc2cccnc2)CCCC3)n1,111.9*,-18.6,8984,-1.4,20.0,-8.2
COc1ccc(N2C3=[N+](CCCC3)CC2(C)O)cc1 (stereo not drawn),6.3,-4.3,16662*,-2.7,-1.0,-4.2
CCN(CCNC(=O)C1CCN(Cc2nc(-c3ccc(Cl)cc3)oc2C)CC1)c1ccccc1,0.8,-9.2,22915*,-5.4,-7.7,-4.3
c1ccc2c(c1)CCN(CCCNc1nc3ccccc3n3cnnc13)C2,3.3,-13.0,5455,-0.7,54.2*,-2.7
CCOP(=O)(OCC)c1nc(-c2cccc3ccccc23)oc1NCc1ccccc1,-3.6,-9.3,17554*,-5.1,-4.4,-5.1
CC1(C)N=C(N)NC(Nc2ccc(Br)cc2)=N1,5.0,-3.2,23628*,-1.6,-2.2,-2.1
CCCCN1CC(C(=O)NCc2ccc(C)cc2)CC1=O (stereo not drawn),-34.1,-0.6,18906*,1.4,20.1,-4.2
Oc1cc2c(cc1O)C1c3ccc(O)c(O)c3OCC1(O)C2 (stereo not drawn),263.9*,-25.4,3952,-5.9,21.1,-20.3
CC(=O)c1cccc(-c2ccnc3c2CC(C(=O)Nc2ccc4c(c2)OCO4)O3)c1 (stereo not drawn),.,-6.2,3826,-0.6,.,-5.7
Cc1cc(S(=O)(=O)NCC(C)C)ccc1OCC(=O)N1CCOCC1,7.5,?,3940,1.6,10.0,6.2
CC1CCCCN1C(=O)COC(=O)CSc1ccc(C(N)=O)cc1[N+](=O)[O-] (stereo not drawn),-5.1,-6.1,5604,2.3,.,-0.6
CC(=O)C1(C)C(=O)N(c2ccc(F)cc2)C(=O)N1c1ccc(F)cc1 (stereo not drawn),8.7,-0.6,3725,0.4,.,-1.0
O=C(NC1CCCCC1)NC1CC2CCC(C1)N2C(=O)NCc1ccccc1 (stereo not drawn),.,.,.,.,19.0,.
COc1ccc(CNCC(O)(c2ccccc2)c2ccc(Cl)cc2)cc1 (stereo not drawn),8.4,-14.5,9814,-0.1,-7.3,1.6
CCN(CCNC(=O)C1CCCN(Cc2nc(-c3ccc(OC)cc3)oc2C)C1)c1ccccc1 (stereo not drawn),-0.5,-4.6,21170*,-1.0,3.6,-1.5
O=c1oc2c(CN3CCCCC3)c(O)ccc2cc1-c1nc2ccccc2[nH]1,-14.1,15.0,18384*,13.6,22.1,0.2
CN(C)CCCN1C(=O)c2oc3ccccc3c(=O)c2C1c1cccs1 (stereo not drawn),2.1,6.6,18317*,7.9,4.8,-8.6

# Assay outcomes from PubChem BioAssay.
